Laboratory results taken from PubChem BioAssay (NCI).
Compounds without any hit were thinned out: in the full panel of roughly 83,000, 20% have a hit.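 Percent growth is the endpoint: 0 to 100 indicates growth inhibition (40 means 60% inhibition), 0 means no net growth, and negative values indicate cell death.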 Unmarked numbers belong to inactive results. Activity calls are given as the source filed them. Rule for the calls: active = growth percent below 10; inactive = the rest.

Experiments:
Assay in all cases: NCI-60 one-dose screen, 48 h (100 = growth as untreated, 0 = no growth, -100 = all killed)
Conditions in all cases: 10 µM unless noted
SK-MEL-2 melanoma = tested on: SK-MEL-2 melanoma
EKVX NSCLC = tested on: EKVX NSCLC
SN12C renal = tested on: SN12C renal
UO-31 renal = tested on: UO-31 renal
TK-10 renal = tested on: TK-10 renal
ACHN renal = tested on: ACHN renal
CAKI-1 renal = tested on: CAKI-1 renal
A498 renal = tested on: A498 renal
CCRF-CEM leukemia = tested on: CCRF-CEM leukemia
MOLT-4 leukemia = tested on: MOLT-4 leukemia
RPMI-8226 leukemia = tested on: RPMI-8226 leukemia
OVCAR-8 ovarian = tested on: OVCAR-8 ovarian
OVCAR-5 ovarian = tested on: OVCAR-5 ovarian
OVCAR-4 ovarian = tested on: OVCAR-4 ovarian
SK-OV-3 ovarian = tested on: SK-OV-3 ovarian
IGROV1 ovarian = tested on: IGROV1 ovarian
OVCAR-3 ovarian = tested on: OVCAR-3 ovarian
HS 578T breast = tested on: HS 578T breast
NCI/ADR-RES ovarian = tested on: NCI/ADR-RES ovarian

| SMILES | growth (SK-MEL-2 melanoma) | growth (EKVX NSCLC) | growth (SN12C renal) | growth (UO-31 renal) | growth (TK-10 renal) | growth (ACHN renal) | growth (CAKI-1 renal) | growth (A498 renal) | growth (CCRF-CEM leukemia) | growth (MOLT-4 leukemia) | growth (RPMI-8226 leukemia) | growth (OVCAR-8 ovarian) | growth (OVCAR-5 ovarian) | growth (OVCAR-4 ovarian) | growth (SK-OV-3 ovarian) | growth (IGROV1 ovarian) | growth (OVCAR-3 ovarian) | growth (HS 578T breast) | growth (NCI/ADR-RES ovarian) |
| --- | --- | --- | --- | --- | --- | --- | --- | --- | --- | --- | --- | --- | --- | --- | --- | --- | --- | --- | --- |
| c1coc(-c2c3ccc(=[N+]4CCCCC4)cc-3oc3cc(N4CCCCC4)ccc23)c1 | -80.4% (active) | -66.5% (active) | -75.4% (active) | -84.6% (active) | -93.3% (active) | -95.9% (active) | -82.9% (active) | -66.3% (active) | -50.1% (active) | -43% (active) | -42.7% (active) | -61% (active) | -91.8% (active) | -41.9% (active) | -95.2% (active) | -67.5% (active) | -99.2% (active) | -35.6% (active) | -60.2% (active) |
| CSc1n(Cc2ccc3ccccc3c2)c(C)c[n+]1Cc1ccc2ccccc2c1 | -25.7% (active) | 24.9% | -2.22% (active) | 72.4% | -9.72% (active) | 48% | -22.8% (active) | -32.3% (active) | 1.28% (active) | 2.39% (active) | -38.3% (active) | -3.48% (active) | 6.94% (active) | -7.94% (active) | 5.34% (active) | -55.6% (active) | -41.9% (active) | -23.3% (active) | 78.4% |
| COc1ccc(C2c3ccc4ccccc4c3Oc3nc(C)[nH]c(=O)c32)cc1 (stereo not given) | 112% | 103% | 99.4% | -97.5% (active) | 116% | 92.3% | 73.9% | 92.5% | 106% | 115% | 102% | 101% | 114% | 113% | 100% | 95.8% | 108% | 96.3% | 93.9% |
| CCN1C(=O)N(CC)C2Nn3c(s/c(=C4\C(=O)N(C)c5ccccc54)c3=O)=NC21 (stereo not given) | 48.2% | 71.2% | 43.4% | 48.6% | 8.83% (active) | 46.9% | 36% | -2.65% (active) | 35.8% | 60.5% | 48.2% | 38% | 53.8% | 59.6% | 63.4% | 43.3% | 8.52% (active) | 38.3% | 6.8% (active) |
| Cn1ccc2c(c1=O)C(=O)c1nccc3c1c-2nc1ccccc13 | 98.1% | 86.9% | 66.8% | 46.2% | 1.92% (active) | 21.3% | 61% | 87.6% | -12.8% (active) | 34.5% | -29% (active) | -58.5% (active) | 69% | -44.9% (active) | 92.3% | 44.6% | -96.3% (active) | 96.8% | 41% |
| COc1ccc(-c2[nH]c(=S)n(C(CC3(C)NCC(=O)N3n3c(-c4ccccc4)cc(C)nc3=S)c3ccc(OC)cc3)c(=O)c2Br)cc1 (stereo not given) | 73.5% | 60.5% | 65.5% | 38.6% | 63.5% | 67.5% | 31.4% | -10.4% (active) | 57.5% | 54.6% | -7.13% (active) | 71.2% | 83.4% | 54.9% | 62.4% | 50.6% | 67.5% | 40.7% | 80.3% |
| Cn1c(=O)c2[nH]c(NN)nc2n(C)c1=O | 105% | 120% | 108% | 90.8% | 107% | 105% | 96% | 109% | 92.4% | 96.1% | 96% | 129% | 115% | 116% | 114% | 116% | 118% | 122% | 113% |
| CCOc1ccccc1-n1c(CN2CCN(C(=O)COc3ccc(CNCCCCCCN4C5CCCC4CC(OC(=O)Nc4cc(C)ccc4OC)C5)cc3)CC2)nc2ccccc2c1=O (stereo not given) | -90.9% (active) | -92.1% (active) | -91% (active) | -98.5% (active) | -86.3% (active) | -100% (active) | -100% (active) | -93.4% (active) | -64.9% (active) | -68% (active) | -56.8% (active) | -88.4% (active) | -91.5% (active) | -84.7% (active) | -98.7% (active) | -77.4% (active) | -91.6% (active) | -42.2% (active) | 67% |
| Cc1cc(=O)[nH]c(N=Nc2c(O)[nH]c3ccccc23)n1 | 103% | 111% | 102% | 84.9% | 112% | 101% | 96.1% | 127% | 94.6% | 109% | 105% | 104% | 105% | 118% | 112% | 92.8% | 112% | 122% | 108% |
| COc1ccc(NC(=O)CSc2nnc(-c3cc(-c4ccc(S(N)(=O)=O)cc4)nc4ccccc34)n2-c2ccccc2)cc1 | 93% | 78.5% | 81.6% | 74.5% | 103% | 81.6% | 61.2% | 54.3% | 73.2% | 58% | 57.9% | 75.4% | 92.8% | 88.6% | 89.8% | 77.9% | 95.1% | 75.6% | 104% |
| O=C(CCc1nnc(CN(c2ccccc2)c2ccccc2)o1)c1nc2ccccc2[nH]1 | 88.7% | 63.4% | 86.9% | 61.3% | 117% | 108% | 84.1% | 80.5% | 77.6% | 55.7% | 70.7% | 88.3% | 108% | 82.9% | 96.2% | 74.6% | 95% | 92.3% | 91.4% |
| COc1cc(C(=O)c2cc(C)c3[nH]c4ccc(Cl)cc4c3c2C)cc(OC)c1OC | 57.6% | 50.2% | 17.5% | 24.6% | 87.5% | 24.2% | 21% | -9.44% (active) | 17.2% | 20.7% | 22.4% | 28.5% | 42.3% | 56.4% | 45.7% | 9.24% (active) | -35.7% (active) | 43.5% | 0.863% (active) |
| CC(C)CC(NC(=O)CN(Cc1ccccc1)S(C)(=O)=O)C(=O)O (stereo not given) | 125% | 97.9% | 108% | 96.7% | 93.9% | 102% | 62.2% | 95.3% | 98.2% | 94.7% | 102% | 100% | 94% | 104% | 90.9% | – | 96.6% | 91.6% | 98.9% |
| Cc1ccc(-n2nc3c(c(C#N)c2=O)CC(c2ccccc2Cl)C([N+](=O)[O-])=C3O)cc1 (stereo not given) | 99.2% | 90.2% | 108% | 78.4% | 123% | 100% | 84% | 85.9% | 84.3% | 77.1% | 83.2% | 102% | 108% | 90.4% | – | 90% | 103% | 94.7% | 98.2% |
| COc1cc2nc(Cl)nc(Nc3ccc(S(=O)(=O)Nc4nccs4)cc3)c2cc1OC | 102% | 93.9% | 95.7% | 85.4% | 119% | 88.2% | 88.2% | 136% | 117% | 99.3% | 107% | 97.3% | 111% | – | 101% | 107% | 116% | 99.5% | 104% |
| COc1cc(/C=N/Nc2ncc(-c3cc4cc5c(cc4o3)OCO5)s2)cc(OC)c1OC | 79.7% | 71.4% | 71.2% | 66.8% | 101% | 74.3% | 64.2% | 75.6% | 26% | 18.6% | 6.26% (active) | 30% | 98.2% | 68.7% | – | 66.7% | 67.2% | 89.6% | 26.3% |
